Data as given in PubChem BioAssay (NCI).
This is part of a sample that, as a whole, favours compounds with a hit. Of some 79,000 tested, about 15% had one in any assay. Active and inactive are the calls of the source. No stated cut-off is given here; in the data, active means growth inhibition above about 70%; inactive means the rest.

Assays:
[1] = NCI Yeast Anticancer Drug Screen. Data for the rad52 strain (AID 147);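 further: 0% = growth of vehicle-treated control cultures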; conditions: S. cerevisiae rad52 mutant growth inhibition, active compounds read high
Procedure, shortened: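 Measured: yeast growth inhibition. System: strain with a defined DNA damage repair alteration. Reference: vehicle-treated control cultures.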

[2] = NCI Yeast Anticancer Drug Screen. Data for the rad50EPP+ strain (AID 151);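 further: 0% = growth of vehicle-treated control cultures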; conditions: S. cerevisiae rad50 mutant strain, active compounds read high
Procedure, shortened: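 One strain with a rad50 alteration (rad50EPP+) was compound-treated, its growth then compared to that of vehicle controls.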

[3] = NCI Yeast Anticancer Drug Screen. Data for the mgt1 strain (AID 153); conditions: S. cerevisiae mgt1 mutant growth inhibition, active compounds read high
Procedure, shortened: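 After exposure of the mgt1 yeast mutant to compound, growth was measured and reported as inhibition compared with vehicle controls.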

[4] = NCI Yeast Anticancer Drug Screen. Data for the rad50 strain (AID 155);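 further: 0% = growth of vehicle-only cultures of the same strain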; conditions: S. cerevisiae rad50 strain growth inhibition, active compounds read high
Procedure, shortened: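 Vehicle-treated cultures provide the reference for the growth inhibition reported for compound-exposed, repair-deficient yeast.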

[5] = NCI Yeast Anticancer Drug Screen. Data for the mec2-1 strain (AID 157); conditions: S. cerevisiae mec2-1 strain, active compounds read high
Procedure, shortened: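 Test agents were screened against the mec2-1 yeast strain, with defined DNA repair or cell cycle alteration. Growth was scored as inhibition against vehicle-only controls.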

[6] = NCI Yeast Anticancer Drug Screen. Data for the rad14 strain (AID 159);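 further: 0% = growth of vehicle-treated control cultures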; conditions: S. cerevisiae rad14 strain growth inhibition, active compounds read high
Procedure, shortened: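 Inhibition of growth is reported for a repair-deficient yeast mutant following compound treatment, calculated relative to cultures that received vehicle.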

[7] = NCI Yeast Anticancer Drug Screen. Data for the sgs1 mgt1 strain (AID 161);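 further: 0% = growth of cultures given vehicle only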; conditions: S. cerevisiae sgs1 mgt1 strain, active compounds read high
Procedure, shortened: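 Genetically altered yeast, compound exposure, growth inhibition relative to vehicle.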

[8] = NCI Yeast Anticancer Drug Screen. Data for the CLN2oe strain (AID 163);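 further: 0% = growth of vehicle-only control cultures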; conditions: S. cerevisiae CLN2oe strain, active compounds read high
Procedure, shortened: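 Here, growth inhibition in a cell-cycle-altered yeast strain after compound exposure was quantified against vehicle control growth.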

[9] = NCI Yeast Anticancer Drug Screen. Data for the cln2 rad14 strain (AID 165);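 further: 0% = growth equal to vehicle treated cultures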; conditions: S. cerevisiae cln2 rad14 strain, active compounds read high
Procedure, shortened: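 Growth of compound-exposed yeast (cln2 rad14 genotype) measured and expressed as inhibition relative to vehicle.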

[10] = NCI Yeast Anticancer Drug Screen. Data for the bub3 strain (AID 167); conditions: S. cerevisiae bub3 mutant strain, active compounds read high
Procedure, shortened: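 Mutant yeast screening strain plus compound; vehicle-treated cultures serve as the 0% inhibition reference.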

[11] = NCI Yeast Anticancer Drug Screen. Data for the wt2 strain (AID 169); conditions: S. cerevisiae wt2 strain growth inhibition, active compounds read high
Procedure, shortened: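 Genetically defined yeast strains from a DNA-repair/cell-cycle panel were used. Compound-exposed yeast growth was measured, and the inhibition was calculated relative to vehicle treatment.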

[12] = NCI Yeast Anticancer Drug Screen. Data for the mlh1 strain (AID 171);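 further: 0% = growth of vehicle-treated control cultures of the same strain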; conditions: S. cerevisiae mlh1 strain growth inhibition, active compounds read high
Procedure, shortened: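 Here the genetically defined yeast mutant is grown with each compound, and the extent to which its growth falls below that of vehicle-exposed cells is reported.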

[13] = NCI Yeast Anticancer Drug Screen. Data for the sgs1 strain (AID 173);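 further: 0% = growth of vehicle-only control cultures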; conditions: S. cerevisiae sgs1 mutant, active compounds read high
Procedure, shortened: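 Relative growth inhibition, referenced to vehicle, was determined in a yeast strain with a defined alteration affecting DNA damage repair or cell cycle control after compound exposure.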

[14] = NCI Yeast Anticancer Drug Screen. Data for the mlh1 rad18 strain (AID 175); conditions: S. cerevisiae mlh1 rad18 strain growth inhibition, active compounds read high
Procedure, shortened: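 In this whole-cell yeast screen, a strain with altered DNA damage repair is challenged with compound, and its growth is measured against matched vehicle-treated controls.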

[15] = NCI Yeast Anticancer Drug Screen. Data for the rad18 strain (AID 177); conditions: S. cerevisiae rad18 mutant growth inhibition, active compounds read high
Procedure, shortened: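 Screen uses a yeast strain with a defined lesion in DNA damage repair; compound effect is read as loss of growth compared to untreated vehicle cultures.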

[16] = NCI Yeast Anticancer Drug Screen. Data for the wt1 strain (AID 149);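 further: 0% = growth of vehicle-treated wt1 cultures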; conditions: S. cerevisiae wt1 strain (SPY 50644) growth inhibition, active compounds read high
Procedure, shortened: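 Each compound is tested on wt1 yeast and the loss of growth versus vehicle gives the inhibition value.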

[17] = at 5.0 µM (retest, dose inferred, filed as 0.5)
[18] = at 50.0 µM (retest, dose inferred, filed as 5.0)

Measured: growth inhibition

O=C(NOC(=O)c1ccc([N+](=O)[O-])cc1)c1ccc(Cl)cc1
inactive: [1]; at 1.2 µM -1% | [1]; at 3.7 µM 4% | [1]; at 11.0 µM 31% | [2]; at 1.2 µM -19% | [2]; at 3.7 µM 23% | [2]; at 11.0 µM 68% | [3]; at 1.2 µM -58% | [3]; at 3.7 µM -33% | [3]; at 11.0 µM 1% | [4]; at 1.2 µM -36% | [4]; at 3.7 µM -40% | [4]; [17] 6% | [4]; at 11.0 µM 10% | [5]; at 1.2 µM -84% | [5]; at 3.7 µM -64% | [5]; [17] -4% | [5]; at 11.0 µM -15% | [6]; at 1.2 µM -52% | [6]; at 3.7 µM -27% | [6]; at 11.0 µM -7% | [7]; [17] 10% | [8]; at 1.2 µM -18% | [8]; at 3.7 µM 6% | [8]; at 11.0 µM 15% | [9]; [17] 36% | [10]; at 1.2 µM -19% | [10]; at 3.7 µM -18% | [10]; [17] 0% | [10]; at 11.0 µM -4% | [10]; at 33.0 µM 67% | [11]; at 1.2 µM -47% | [11]; at 3.7 µM -27% | [11]; at 11.0 µM 11% | [12]; at 1.2 µM -35% | [12]; at 3.7 µM -35% | [12]; at 11.0 µM -1% | [13]; at 1.2 µM -39% | [13]; at 3.7 µM -17% | [13]; at 11.0 µM 48% | [14]; [17] 14% | [15]; at 1.2 µM -11% | [15]; at 3.7 µM 2% | [15]; at 11.0 µM 43%
active: [1]; at 33.0 µM 89% | [1]; at 100.0 µM 97% | [2]; at 33.0 µM 85% | [2]; at 100.0 µM 94% | [3]; at 33.0 µM 90% | [3]; at 100.0 µM 97% | [4]; at 33.0 µM 83% | [4]; [18] 89% | [4]; at 50.0 µM 92.4% | [4]; at 100.0 µM 95% | [5]; at 33.0 µM 82% | [5]; [18] 93% | [5]; at 50.0 µM 92.7% | [5]; at 100.0 µM 97% | [6]; at 33.0 µM 88% | [6]; at 100.0 µM 97% | [7]; [18] 94% | [7]; at 50.0 µM 91.3% | [8]; at 33.0 µM 80% | [8]; at 100.0 µM 98% | [9]; [18] 96% | [9]; at 50.0 µM 89% | [10]; [18] 89% | [10]; at 50.0 µM 90% | [10]; at 100.0 µM 95% | [11]; at 33.0 µM 87% | [11]; at 100.0 µM 97% | [12]; at 33.0 µM 89% | [12]; at 100.0 µM 96% | [13]; at 33.0 µM 88% | [13]; at 100.0 µM 95% | [14]; [18] 96% | [14]; at 50.0 µM 89.7% | [15]; at 33.0 µM 90% | [15]; at 100.0 µM 96%

O=C1c2ccccc2-c2ccc(N=Cc3ccccc3)cc21
inactive: [1]; at 1.2 µM -6% | [1]; at 3.7 µM -8% | [1]; at 11.0 µM 10% | [1]; at 33.0 µM 68% | [16]; at 1.2 µM 1% | [16]; at 3.7 µM 8% | [16]; at 11.0 µM 14% | [16]; at 33.0 µM 27% | [16]; at 100.0 µM 69% | [3]; at 1.2 µM -4% | [3]; at 3.7 µM -2% | [3]; at 11.0 µM -5% | [3]; at 33.0 µM -1% | [3]; at 100.0 µM 58% | [4]; at 1.2 µM -14% | [4]; at 3.7 µM -11% | [4]; [17] 8% | [4]; at 11.0 µM 26% | [4]; at 33.0 µM 66% | [4]; [18] 51% | [5]; at 1.2 µM -4% | [5]; at 3.7 µM -2% | [5]; [17] 4% | [5]; at 11.0 µM -3% | [5]; at 33.0 µM 2% | [5]; [18] 21% | [5]; at 50.0 µM 5% | [5]; at 100.0 µM 24% | [6]; at 1.2 µM 3% | [6]; at 3.7 µM 2% | [6]; at 11.0 µM 3% | [6]; at 33.0 µM 18% | [6]; at 100.0 µM 45% | [7]; [17] 5% | [7]; [18] 27% | [7]; at 50.0 µM 36.9% | [8]; at 1.2 µM -7% | [8]; at 3.7 µM -11% | [8]; at 11.0 µM -13% | [8]; at 33.0 µM -8% | [8]; at 100.0 µM 24% | [9]; [17] -2% | [9]; [18] 9% | [9]; at 50.0 µM 6.45% | [10]; at 1.2 µM -6% | [10]; at 3.7 µM -3% | [10]; [17] 0% | [10]; at 11.0 µM -1% | [10]; at 33.0 µM 9% | [10]; [18] 18% | [10]; at 50.0 µM 31.6% | [10]; at 100.0 µM 54% | [11]; at 1.2 µM 5% | [11]; at 3.7 µM 6% | [11]; at 11.0 µM 18% | [11]; at 33.0 µM 51% | [12]; at 1.2 µM -2% | [12]; at 3.7 µM -8% | [12]; at 11.0 µM -5% | [12]; at 33.0 µM 23% | [13]; at 1.2 µM -13% | [13]; at 3.7 µM -11% | [13]; at 11.0 µM -4% | [13]; at 33.0 µM 19% | [14]; [17] -12% | [14]; [18] 46% | [14]; at 50.0 µM 56.5% | [15]; at 1.2 µM -10% | [15]; at 3.7 µM -8% | [15]; at 11.0 µM -4% | [15]; at 33.0 µM 12%
active: [1]; at 100.0 µM 96% | [4]; at 50.0 µM 82.5% | [4]; at 100.0 µM 96% | [11]; at 100.0 µM 92% | [12]; at 100.0 µM 79% | [13]; at 100.0 µM 86% | [15]; at 100.0 µM 84%
